According to the supplement of paper PMC13380429:

System: Vero E6 infected with SARS-CoV-2
Test: inhibition of SARS-CoV-2 cytopathic effect; higher = more antiviral protection, active = above 15
Settings: 48 h

Measured: inhibition of SARS-CoV-2 cytopathic effect

CCOc1ccc(NC(C)=O)cc1 [phenacetin]
inactive: 1 nM 0.72% | 8.33 nM -3.1% | 100 nM 1.64% | 833.33 nM 0.87% | 10000 nM 0.81%

CN(C)c1nc(N)c(C(=O)Nc2cccnc2)nc1Cl
inactive: 1 nM 1.28% | 8.33 nM 4.72% | 100 nM -0.62% | 833.33 nM 4.15% | 10000 nM 0.82%

CN1C(=O)C(N2CCCCC2)S/C1=C\C(=O)O (stereo not given) [ozolinone]
inactive: 1 nM -4.09% | 8.33 nM 0.03% | 100 nM 4.18% | 833.33 nM 0.02% | 10000 nM -0.02%

O=C(Nc1ccccc1Br)N[C@@H]1CCN(c2ccc(C(F)(F)F)cn2)C1
inactive: 1 nM 3.02% | 8.33 nM 3.06% | 100 nM 1.72% | 833.33 nM 3.42% | 10000 nM 1.82%

CCN1CCCC1CNC(=O)c1cc(S(N)(=O)=O)ccc1OC (stereo not given) [sulpiride]
inactive: 1 nM 0.06% | 8.33 nM -1.14% | 100 nM 0.7% | 833.33 nM 1.07% | 10000 nM 0.685%

C[C@]1(c2nc3c(C(N)=O)cccc3[nH]2)CCCN1 [veliparib]
inactive: 1 nM 3.9% | 8.33 nM 7.83% | 100 nM 5.13% | 833.33 nM 4.23% | 10000 nM 8.58%

CCC(=O)OCC(=O)[C@@]1(OC(=O)CC)[C@H](C)C[C@H]2[C@H]3[C@H]([C@@H](O)C[C@@]21C)[C@@]1(C)C=CC(=O)C=C1C[C@H]3Cl [alclometasone-dipropionate]
inactive: 1 nM 3% | 8.33 nM 0.48% | 100 nM 1.16% | 833.33 nM 1.07% | 10000 nM -2.92%

CC(C)[C@H]1[C@@H]2CC[C@@H](C2)[C@@H]1N
inactive: 1 nM 0.17% | 8.33 nM 2.01% | 100 nM 5.77% | 833.33 nM 6.62% | 10000 nM 4.27%

Oc1c(Cl)cc(Cl)cc1Sc1cc(Cl)cc(Cl)c1O [bithionol]
inactive: 1 nM 0.29% | 8.33 nM 0.59% | 100 nM -0.92% | 833.33 nM -0.55% | 10000 nM 2.32%

Cc1oc(-c2ccccc2)nc1CCOc1ccc(CC2SC(=O)NC2=O)c2sccc12 (stereo not given) [edaglitazone]
inactive: 1 nM 0.32% | 8.33 nM 0.98% | 100 nM 0.63% | 833.33 nM 1.32% | 10000 nM 2.31%

CCN[C@@H](C)Cc1cccc(C(F)(F)F)c1 [dexfenfluramine]
inactive: 1 nM 1.76% | 8.33 nM -0.09% | 100 nM 2.9% | 833.33 nM -3.54% | 10000 nM 0.8%

CO[C@H](C(=O)[C@@H](O)[C@@H](C)O)[C@@H]1Cc2cc3cc(O[C@H]4C[C@@H](O[C@H]5C[C@@H](O)[C@H](O)[C@@H](C)O5)[C@@H](O)[C@@H](C)O4)c(C)c(O)c3c(O)c2C(=O)[C@H]1O[C@H]1C[C@@H](O[C@H]2C[C@@H](O[C@H]3C[C@](C)(O)[C@H](O)[C@@H](C)O3)[C@H](O)[C@@H](C)O2)[C@H](O)[C@@H](C)O1 [plicamycin]
inactive: 1 nM 2.66% | 8.33 nM 3.18% | 100 nM 3.85% | 833.33 nM -3.43% | 10000 nM -7.42%

CN(C)Cc1ccc(S(=O)(=O)n2ccc(/C=C/C(=O)NO)c2)cc1 [resminostat]
inactive: 1 nM 0.52% | 8.33 nM -2.34% | 100 nM -0.22% | 833.33 nM -9.24% | 10000 nM -24.5%

C=CC1=C(C(=O)O)N2C(=O)[C@@H](NC(=O)/C(=N\O)c3csc(N)n3)[C@H]2SC1 [cefdinir]
inactive: 1 nM 1.85% | 8.33 nM 2.62% | 100 nM 2.17% | 833.33 nM -0.24% | 10000 nM 0.66%

CC(O)(CS(=O)(=O)c1ccc(F)cc1)C(=O)Nc1ccc(C#N)c(C(F)(F)F)c1 (stereo not given) [bicalutamide]
inactive: 1 nM -2.58% | 8.33 nM -1.35% | 100 nM 0.77% | 833.33 nM -0.42% | 10000 nM -0.92%

O=C(NCCCN1CCOCC1)c1ccc(Cl)cc1 [eprobemide]
inactive: 1 nM 0.75% | 8.33 nM 1.72% | 100 nM 4.31% | 833.33 nM -1.08% | 10000 nM 0.69%

O=C(C[S+]([O-])Cc1ccco1)NC/C=C\COc1cc(CN2CCCCC2)ccn1 (stereo not given) [lafutidine]
inactive: 1 nM -0.4% | 8.33 nM 5.21% | 100 nM 1.21% | 833.33 nM 5.01% | 10000 nM 3.05%
